Assay outcomes (PubChem BioAssay)
PrP 5UTR inh = inhibition of PrP 5' UTR reporter expression | cell-based PrP 5' UTR mRNA reporter, plate reader | inhibition, % (test concentration not listed) | 0.35% of 340,000 active; in the data active means inhibition above about 52%; further: 0 = median of the neutral control wells
GDH-TPI counter = counter-screen for M. tuberculosis FBA inhibitors: GDH-TPI coupled enzymes; AID 588335; inhibition, % at 4.8 µM; 1.2% of 360,000 active; GDH-TPI coupled enzyme counterscreen, NADH absorbance; in the data active means inhibition above about 30%;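 further: 0% = DMSO wells and 100% = wells lacking the enzyme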
BJeLR lethal = kills HRASV12-expressing BJeLR cells | BJeLR (HRASV12) viability, CellTiter-Glo ATP luminescence, 48 h | 0.17% of 300,000 active | inhibition, % (concentration not given with the values); in the data active means inhibition above about 50%
PfHsp40 rescue = restores yeast growth despite PfHsp40 toxicity | growth rescue, % at 12.5 µM | 0.68% of 340,000 active | S. cerevisiae expressing PfHsp40, growth rescue, ATP luminescence; in the data active means growth rescue above about 28%, passing the limit was not always enough;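 further: yeast W303a lacking pdr1 and pdr3 grown in galactose medium; growth measured after three days at 30 °C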
PrPC surface inh = inhibitors of human cell surface prion protein PrPC; 0.43% of 370,000 active; TR-FRET read-out; inhibition, % at 13.8 µM; in the data active means inhibition above about 24%; further: 0% = median of the test wells and 100% = reference compound wells
Mtb FBA inh = inhibits M. tuberculosis FBA enzyme; purified M. tuberculosis FBA, fluorescence read-out; inhibition, % at 1 µM; 2.3% of 360,000 active; AID 588726; in the data active means inhibition above about 27%;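 further: 0% = vehicle and 100% = reference inhibitor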
Target sequence (P9WQA3 whole entry, looked up): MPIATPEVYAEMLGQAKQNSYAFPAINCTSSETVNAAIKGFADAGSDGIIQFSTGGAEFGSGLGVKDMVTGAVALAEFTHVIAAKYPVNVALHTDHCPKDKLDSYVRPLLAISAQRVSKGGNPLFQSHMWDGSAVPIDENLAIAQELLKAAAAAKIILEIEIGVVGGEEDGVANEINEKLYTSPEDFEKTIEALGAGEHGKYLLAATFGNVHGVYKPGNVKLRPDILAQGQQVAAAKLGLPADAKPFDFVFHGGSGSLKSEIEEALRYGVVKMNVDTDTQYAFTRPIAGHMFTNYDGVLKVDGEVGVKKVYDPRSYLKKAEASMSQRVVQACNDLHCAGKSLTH
Active calls of the source: *; / = no result given; + = active, no number. Shown are actives, neighbours in structure and some others; about 4.5% of the full set was active somewhere.

SMILES	PrP 5UTR inh	GDH-TPI counter	BJeLR lethal	PfHsp40 rescue	PrPC surface inh	Mtb FBA inh
Cn1c(=O)c2c(nc(N/N=C/c3cccnc3)n2Cc2ccccc2)n(C)c1=O	-27	31*	8	-1	-11	1
COc1ccc(N=Nc2c(N)nn(C)c2N)cc1	-77	60*	/	1	-11	-5
S=c1nc(-c2ccccc2)n(CCCN2CCOCC2)c2c1CCCC2	-18	12	-13	0	-2	0
O=C(O)c1cc(-c2cccs2)nc2ccc(F)cc12	-17	12	-1	1	9	+
CCOC(=O)c1sc(/N=C/c2ccc(O)cc2O)cc1C	-11	27	-6	-2	5	1
Cc1c(N=Cc2cc(Br)cc(Br)c2O)cccc1C(=O)O	-25	9	9	59*	7	6
COc1ccc2c(c1)c(=O)oc1cc(OC(C(=O)O)c3ccccc3)ccc12 (centres undefined)	-28	15	0	0	5	+
CC(C)CN1C(=O)[C@@]2(CC(=O)N(C)C2c2ccccc2)c2cc(-n3cc(CN(C)C)nn3)ccc21 (some centres undefined)	/	/	/	/	-3	/
CCOc1ccc(S(=O)(=O)n2cc(F)c(=O)[nH]c2=O)cc1[N+](=O)[O-]	-29	-5	0	1	0	-1
O=C1c2ccccc2C(=O)N1OS(=O)(=O)c1ccc(F)cc1	-23	1	1	2	3	23
O=C(N/N=C/c1ccc2c(c1)OCO2)c1ccc(Br)o1	-103	47*	-6	-1	9	-2
CCCCc1nc2ccccc2c(NC(=O)CN2CCCC2)c1CCC	-27	11	-5	1	6	1
O=C(COC(=O)c1ccco1)NCc1ccc(F)cc1	-39	4	-6	0	-8	-1
CCN1CCN(c2oc(/C=C/c3ccccc3)nc2C#N)CC1	-11	48*	-4	-1	-14	192*
Oc1ccc(/C=N\Nc2nncc(-c3ccccc3)n2)cc1	-18	40*	-4	0	-16	-2
CCn1cc(C(=O)N2CCN(c3ccc(C(C)=O)cc3)CC2)c2cc(OC)c(OC)cc2c1=O	-14	36*	-11	0	5	2
COc1ccc(N=c2oc3cc(O)ccc3cc2C(=O)NCC2CCCO2)cc1 (centres undefined)	-8	22	-3	0	-6	190*
Cc1ccc(S(=O)(=O)NCCNS(=O)(=O)c2ccc(C)cc2)cc1	/	3	1	1	3	6
CCOc1cc(/C=N\n2nnnc2N)ccc1O	-22	16	3	0	-1	4
COc1ccc(C(=O)Nc2cc(OC)c(Cl)cc2Cl)cc1	-17	-6	8	-1	10	0
CC(C)CCNC(=O)CSc1nc2c(c(=O)[nH]1)CCC2	/	/	/	/	7	/
COc1ccccc1/C=C\C=N\NC(=O)CCn1nnc2ccccc21	-19	38*	-6	-1	0	4
CS(=O)(=O)c1nc(S(=O)(=O)c2ccc(Cl)cc2)c(NCc2ccccn2)s1	-30	7	6	-1	6	-2
CCCCCCCCCCOC(=O)Cn1c(COc2ccccc2)[n+](C)c2ccccc21	-33	-1	5	336*	22	-1
Cc1ccc(NC(=O)COC(=O)C2CC3CCCC(C2)C3=O)c([N+](=O)[O-])c1 (centres undefined)	-3	16	/	0	-24	0
SMILES	PrP 5UTR inh	GDH-TPI counter	BJeLR lethal	PfHsp40 rescue	PrPC surface inh	Mtb FBA inh
O=C(N/N=C/c1ccc[nH]1)c1ccc(Cl)cc1	-22	39*	10	-1	5	-1
COC(=O)C1=CN(c2ccc(Cl)cc2)C=C(C(=O)OC)C1c1ccc([N+](=O)[O-])cc1	-5	2	10	6	-5	-1
O=C(CSc1nnc(-c2cccc(Br)c2)o1)N1CCOCC1	-11	2	-1	1	5	6
COC1CCC(OC2CC(C3(C)CCC4(CC(O)C(C)C(C(C)/C=C(\C)C(=O)C(C)CC(C)C(=O)O)O4)O3)OC3(OC(C4OC(O)(CO)C(C)CC4C)CC3C)C2C)OC1C (centres undefined)	31	-3	/	220*	1	3
Cn1cccc1/C=N/n1c(-c2ccccc2)n[nH]c1=S	-14	33*	-4	1	-4	-4
COc1cc(/C=N\NC(=O)c2sc(N)nc2C)cc(OC)c1OC	-7	41*	6	-1	-9	-9
CCc1cc(=O)oc2c3c(cc(OCC(=O)NCc4cccnc4)c12)OC(C)(C)CC3	-13	4	4	1	7	+
Clc1ccc(Sc2ccc(/C=N/n3cnnc3)o2)cc1	16	22	-11	1	-6	2
Cc1ccc(-n2c(SCC(=O)N/N=C/C=C\c3ccccc3[N+](=O)[O-])nnc2-c2ccccc2)cc1	/	/	/	/	6	/
COc1ccccc1C(=O)NC(=O)COC(=O)c1nccnc1N	-10	7	/	-1	5	144*
CCCCN(C(=O)COC(=O)CSc1cc(C)c2ccccc2n1)c1c(N)n(CCC)c(=O)[nH]c1=O	-30	6	0	0	14	-2
C[C@H](O)[C@H]1CC[C@H]2[C@@H]3CCC4=CC(=O)CC[C@]4(C)[C@H]3CC[C@]12C	7	-5	7	158*	0	0
CCN(CC(=O)Nc1ccc(NC(C)=O)cc1)C(=O)/C=C/c1ccc(C)o1	-11	35*	/	1	4	1
CC1(Cc2ccc(Cl)c(Cl)c2)C(=O)Nc2ccc(S(=O)(=O)NC3CCCCC3)cc21 (centres undefined)	/	4	/	/	16	3
O=C1c2cccc3cccc(c23)C(=O)N1c1ccccc1Cl	-5	33*	0	-1	-37	25
c1ccc(Cn2ncc3ccccc32)cc1	-34	-2	-10	-1	0	-3
CCNC(=O)N1CCCC(C(=O)c2ccc3cc(OC)ccc3c2)C1 (centres undefined)	5	3	-2	-1	9	16
CCC(C)n1c(O)c(C=NCCc2ccccc2)c(=O)[nH]c1=S (centres undefined)	-14	55*	-6	5	2	0
Cc1nc(N)sc1C(=O)N/N=C/c1ccccc1[N+](=O)[O-]	/	22	-3	/	-37	2
COc1ccc(NC(=O)CSc2ncnc3scc(-c4ccc(C)cc4)c23)cc1OC	/	/	/	/	3	/
COc1ccc(/C=C/C(=O)Nc2ccccc2C(=O)N2CCCC2)cc1	-11	36*	-3	-1	-4	-1
O=C(O)/C=C/c1ccc(S(=O)(=O)Nc2ccccc2C(=O)Nc2ccc(F)cc2)cc1	-27	15	-10	2	-3	-2
CC(C)C(=O)NNC(=O)CC(=O)Nc1ccccc1C(=O)O	-20	-1	-12	40*	6	-1
COc1cccc(C(O)c2ncc(-c3ccccc3)[nH]2)c1 (centres undefined)	/	-1	/	/	-3	2
CCOC(=O)C1CCN(C(=O)C(C)(C)NC(=O)Nc2ccc3c(c2)CCC3)CC1	/	/	/	/	-6	/
CCn1c(SCC(=O)N/N=C(\C)c2ccncc2)nnc1-c1ccccc1	-12	3	-4	-2	5	2
COc1ccccc1N1CCN(C(c2cc3ccc(C)cc3[nH]c2=O)c2nnnn2C2CCCC2)CC1 (centres undefined)	-3	34*	-3	1	2	4
Cc1ccc(C(C)C)c(OCC(=O)N2CCN(c3ncccn3)CC2)c1	-15	-2	/	0	-1	2
COC(=O)CNC(=O)CNC1(C(=O)NCCc2c[nH]c3ccccc23)CCCCC1	/	/	/	/	-3	/
